Test results from PubChem BioAssay AID1347142 (National Center for Advancing Translational Sciences (NCATS), 2019).
Inconclusive results are not listed. Active and inactive are the calls of the source. Calls follow the shape of the dose curve; as a rule, active = well fitted inhibition curve with a large enough effect; inconclusive = small, poorly fitted or top-dose-only effect; inactive = no such curve, though single readings can be large or run the other way.

target: N-terminal Xaa-Pro-Lys N-methyltransferase 1 (Homo sapiens) (UniProt Q9BV86); experiment: qHTS Assay for Inhibitors of N-terminal methyltransferase 1 (NTMT1): ThioGlo3 Assay Confirmatory Screen, Round 1.; conditions: NTMT1 SAHH-coupled ThioGlo3 fluorescence, 30 min; series mostly up to 56.8 µM; activity change, negative = inhibition: at the top concentration
Excerpt: Assay Submitter (PI): Rong Huang Ph.D, Purdue University, West Lafayette, IN 47907 The N-terminal methytransferase 1 is the first methyltransferase that methylates protein alpha-N-amines and plays an important role in regulating cell mitosis, chromatin interactions and DNA repair. It is observed to be over-expressed in various cancer patient tissues like malignant melanoma and colorectal cancer tissues. Knockdown of NTMT1 in cancer cells causes cell mitotic defects and enhances sensitivity to DNA damaging chemotherapeutics. […] These critical cellular processes in which NTMT1 is implicated, coupled with emerging links to cellular dysfunction, strengthen the inference that NTMT1 is a compelling novel anticancer target. Progress have been made in understanding the molecular properties of NTMT1 and the biological consequences of protein alpha-N-terminal methylation, but there are no specific small molecule probes available for NTMT1 to fully characterize its MTase activity. To address this unmet need, a panel of assay is created and established to enable quantitative high-throughput screening (qHTS) for novel, potent, and selective small molecule NTMT1 inhibitors. Two orthogonal qHTS that use different reagents (ThioGlo vs. MTaseGlo) are developed for primary robotic screening against the NCATS chemical library of more than 400,000 small molecules. Identified inhibitors are reacquired, validated, and further characterized. […] Early Translation Branch (ETB) National Center for Advancing Translational Sciences (NCATS) National Institute of Health (NIH)
Materials: NTMT1 enzyme, substrate SPKRIA, control peptide RCC1-6 is provided by the Huang laboratory. ThioGlo3 Assay: In brief, 125nM NTMT1 enzyme was dispensed into a 1536-well assay plate with Aurora Discovery BioRAPTR Flying Reagent Dispenser (FRD, Beckton-Dickenson). Compounds (at various concentration) or 1uM RCC1-6 (SPKRIA) control were transferred to the assay plate using the Kalypsys 1536-pintool apparatus. After 1 min of room temperature incubation, 1uL of substrate (100uM SAM, 10uM SAHH, 15uM ThioGlo3) was added to the wells bringing the final assay volume to 4uL. Initial (background) fluorescence readout (EX: 340nm, EM: 450nm) was then detected using the PerkinElmer ViewLux microplate imager and a final fluorescence readout was taken after 30 min of room temperature incubation. The data was normalized to the background fluorescence.
Also: nearly all actives have a fitted effect of over 80% in size.
For activity change, negative = inhibition in this document: 0% is about no effect.
Potency is read from the fitted curve at half-maximal effect.

N-terminal Xaa-Pro-Lys N-methyltransferase 1 (Homo sapiens), sequence (Q9BV86 whole entry, looked up): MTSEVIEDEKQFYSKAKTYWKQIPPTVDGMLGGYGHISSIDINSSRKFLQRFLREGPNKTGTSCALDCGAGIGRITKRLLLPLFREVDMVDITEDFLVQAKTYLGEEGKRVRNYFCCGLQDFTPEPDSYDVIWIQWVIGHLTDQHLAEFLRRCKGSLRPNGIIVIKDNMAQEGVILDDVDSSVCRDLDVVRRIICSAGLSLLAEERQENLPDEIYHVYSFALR

Potency, inactive:
C[S+](CC[C@H](N)C(=O)O)C[C@H]1O[C@@H](n2cnc3c(N)ncnc32)[C@H](O)[C@@H]1O (stereo not given in full)

Potency, active:
CCCN(C)CCCOc1cc2nc(N3CCCN(C)CC3)nc(NC3CCN(C)CC3)c2cc1OC 27.1 µM
COc1cc2c(NC3CCN(CC4CCCCC4)CC3)nc(N3CCCCC3)nc2cc1OCCCN1CCCCC1 17.1 µM
COc1cc2c(NC3CCN(C(C)C)CC3)nc(N3CCCN(C(C)C)CC3)nc2cc1OCCCN1CCCC1 27.1 µM
COc1cc2c(NC3CCN(C)CC3)nc(N3CCCN(C)CC3)nc2cc1OCCCCCN 24.1 µM
COc1cc2c(NC3CCN(C)CC3)nc(N3CCCN(C)CC3)nc2cc1OCC1CCNCC1 24.1 µM
COc1cc2c(NC3CCN(C(C)C)CC3)nc(N3CCCN(C)CC3)nc2cc1OCCCN1CCCCC1 24.1 µM
COc1cc2c(NC3CCN(CC4CCCCC4)CC3)nc(N3CCCN(C(C)C)CC3)nc2cc1OCCCN1CCCCC1 24.1 µM
COc1cc2nc(N3CCN(C)CC3)nc(N3CCOCC3)c2cc1OC 21.5 µM
COc1cc2nc(N3CCOCC3)nc(NC3CC3)c2cc1OC 27.1 µM
CNc1nc(N2CCN(C)CC2)nc2cc(OC)c(OC)cc12 24.1 µM
COc1cc2c(NC3CCN(C4CCCCC4)CC3)nc(N3CCCCCC3)nc2cc1OCCOCCN(C)C 24.1 µM
CCN1CCCN(c2nc(NC3CCN(C(C)C)CC3)c3cc(OC)c(OCCCN4CCCC4)cc3n2)CC1 24.1 µM
OC[C@@H]1O[C@@H](n2cnc3c(NCc4ccco4)ncnc32)[C@H](O)[C@H]1O 24.1 µM
COc1cc2c(NC3CCN(C(C)C)CC3)nc(N3CCCN(C)CC3)nc2cc1OCCOCCN1CCCC1 27.1 µM
COc1cc2nc(N3CCCN(C)CC3)nc(N3CCN(C)CC3)c2cc1OC 8.57 µM
COc1cc2c(NC3CCN(C)CC3)nc(N3CCCN(C)CC3)nc2cc1OCCCN1CCCCC1 24.1 µM
COc1cc2nc(N3CCN(C)CC3)nc(NCCN(C)C)c2cc1OC 24.1 µM
COc1cc2c(NC3CCN(C)CC3)nc(N3CCCN(C)CC3)nc2cc1OCCN(C)C 21.5 µM
COc1cc2c(NC3CCN(CC4CCCCC4)CC3)nc(N3CCCCCC3)nc2cc1OCCCN1CCCCC1 24.1 µM
COc1cc2c(NC3CCN(C(C)C)CC3)nc(N3CCCN(C)CC3)nc2cc1OCCCN1CCCC1 24.1 µM
COc1cc2nc(N3CCN(C(C)=O)CC3)nc(NC3CC3)c2cc1OC 21.5 µM

Activity change, negative = inhibition, inactive:
Nc1ncnc2c1ncn2[C@@H]1O[C@H](CSCC[C@H](N)C(=O)O)[C@@H](O)[C@H]1O 1830%
COC(=O)c1ccc2c(c1)nc(NC(=O)c1ccccc1)n2CCCc1ccccc1 380%
C[S+](CCC(N)C(=O)O)CC1O[C@@H](n2cnc3c(N)ncnc32)C(O)C1O (stereo not given in full) 544%
Nc1ncnc2c1nc(Cl)n2[C@@H]1O[C@H](CO)[C@@H](O)[C@@H]1O 6.13%
Nc1ncnc2c1[nH]c(=O)n2C1CC(O)C(CO)O1 (stereo not given) -12.6%
CNC(=O)[C@H]1O[C@H](n2cnc3c(NCc4cccc(I)c4)nc(Cl)nc32)[C@@H](O)[C@@H]1O 12.8%
Nc1nc2c([nH]c(=O)n2[C@@H]2O[C@H](CO)[C@@H](O)[C@H]2O)c(=O)[nH]1 16.6% [at 6.3 µM]
C=C1OC(CO)(n2cnc3c(N)ncnc32)C(O)C1O (stereo not given) -17.8%
CNc1ncnc2c1ncn2[C@@H]1O[C@H](COP(=O)(O)O)[C@@H](O)[C@H]1O -11.9%
Nc1ncnc2c1ncn2[C@@H]1O[C@H](COP(=O)(O)OP(=O)(O)OP(=O)(O)OP(=O)(O)OC[C@@H]2O[C@H](n3cnc4c(N)ncnc43)[C@@H](O)C2O)C(O)[C@H]1O (stereo not given in full) 15.1%
Nc1ncnc2c1ncn2[C@H]1C[C@H](O)[C@@H](CO)O1 -5.23%
OC[C@@H]1O[C@H](n2cnc3c(SCc4ccccc4)ncnc32)[C@H](O)[C@H]1O -1.57%
N#Cc1ccc(COC[C@H]2O[C@@H](n3c(NCc4ccc(Cl)c(Cl)c4)nc4c(N)ncnc43)[C@@H](O)[C@@H]2O)cc1 -10.4%
Nc1ncnc2c1ncn2[C@H]1O[C@H](CO)[C@@H](O)[C@@H]1O -3.26%
Nc1nc(Nc2ccccc2)nc2c1ncn2[C@@H]1O[C@@H](CO)[C@H](O)[C@H]1O 9.37%
OC[C@H]1O[C@@H](n2cnc3c(NCc4ccccc4)ncnc32)[C@H](O)[C@@H]1O -5.53%
COC1C(O)C(CO)OC1n1cnc2c(NC3CCCCC3)ncnc21 (stereo not given) 14.5%
Nc1ncnc2c1ncn2[C@@H]1O[C@H](C(=O)NC2CC2)[C@@H](O)[C@H]1O 2.31%
